According to the supplement of paper PMC10849652:
The full data set covers some 7,900 targets. This sample favours those with a hit. About 0.6% of all pairs of compound and target were hits.

Compound: c1cn2cc(-c3ccc4cn[nH]c4c3)nc(Nc3ccc(N4CCOCC4)cc3)c2n1 [entospletinib]
Assay: log2 fold change, soluble protein after heating vs DMSO (PISA); higher = thermal stabilisation; K562 cells, 10 uM, 30 min; active = over 0.2 and 3.5 SD of the protein, either way, in both replicates (recomputed)
Procedure, shortened: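 K562 cells at 2×10^6 cells/mL were given 10 μM compound for 30 min. Aliquots then went through 3 min of heating across 48°C-58°C, were pooled, and were extracted in PBS with 0.5% NP-40 at 4°C, and the supernatant after 21,000xg for 90 min was quantified by TMTpro 16plex LC-MS/MS with channel sums equalised. Thermal stability relative to control samples, from duplicates, is given as log2 fold change.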

Chain of UniProt Q14493 (Q14493 whole entry, looked up): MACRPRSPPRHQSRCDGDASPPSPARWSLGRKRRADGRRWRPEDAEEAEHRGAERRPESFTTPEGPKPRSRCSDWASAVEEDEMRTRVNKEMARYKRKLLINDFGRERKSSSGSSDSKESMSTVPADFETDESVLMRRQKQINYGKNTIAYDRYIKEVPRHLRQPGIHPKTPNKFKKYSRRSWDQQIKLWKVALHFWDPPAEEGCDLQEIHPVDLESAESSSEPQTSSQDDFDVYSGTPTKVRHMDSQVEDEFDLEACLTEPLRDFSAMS
Chain of UniProt Q8WWV3 (Q8WWV3 whole entry, looked up): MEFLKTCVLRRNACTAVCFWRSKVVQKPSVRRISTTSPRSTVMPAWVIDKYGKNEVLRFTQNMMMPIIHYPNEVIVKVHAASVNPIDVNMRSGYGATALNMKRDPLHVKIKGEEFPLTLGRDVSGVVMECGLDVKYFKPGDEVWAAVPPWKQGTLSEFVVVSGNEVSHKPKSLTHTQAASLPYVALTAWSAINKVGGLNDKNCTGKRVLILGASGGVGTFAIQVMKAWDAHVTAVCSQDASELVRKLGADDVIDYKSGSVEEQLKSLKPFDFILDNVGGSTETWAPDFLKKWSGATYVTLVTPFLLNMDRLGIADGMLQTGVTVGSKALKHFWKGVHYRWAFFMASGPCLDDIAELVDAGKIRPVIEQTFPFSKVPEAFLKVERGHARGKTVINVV
Chain of UniProt Q13530 (Q13530 whole entry, looked up): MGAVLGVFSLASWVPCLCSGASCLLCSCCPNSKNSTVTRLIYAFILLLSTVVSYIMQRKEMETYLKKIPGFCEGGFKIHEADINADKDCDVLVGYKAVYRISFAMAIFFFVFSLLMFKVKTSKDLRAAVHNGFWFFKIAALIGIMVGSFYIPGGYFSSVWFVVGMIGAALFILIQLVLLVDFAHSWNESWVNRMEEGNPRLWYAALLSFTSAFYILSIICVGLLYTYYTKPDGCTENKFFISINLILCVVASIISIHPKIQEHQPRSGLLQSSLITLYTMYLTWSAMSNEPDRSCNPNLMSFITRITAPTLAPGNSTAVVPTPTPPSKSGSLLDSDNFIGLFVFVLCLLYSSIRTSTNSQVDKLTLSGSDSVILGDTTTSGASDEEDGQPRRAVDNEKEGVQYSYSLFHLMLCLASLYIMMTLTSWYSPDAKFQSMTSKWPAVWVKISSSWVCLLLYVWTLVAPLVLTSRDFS
Chain of UniProt A1X283 (A1X283 whole entry, looked up): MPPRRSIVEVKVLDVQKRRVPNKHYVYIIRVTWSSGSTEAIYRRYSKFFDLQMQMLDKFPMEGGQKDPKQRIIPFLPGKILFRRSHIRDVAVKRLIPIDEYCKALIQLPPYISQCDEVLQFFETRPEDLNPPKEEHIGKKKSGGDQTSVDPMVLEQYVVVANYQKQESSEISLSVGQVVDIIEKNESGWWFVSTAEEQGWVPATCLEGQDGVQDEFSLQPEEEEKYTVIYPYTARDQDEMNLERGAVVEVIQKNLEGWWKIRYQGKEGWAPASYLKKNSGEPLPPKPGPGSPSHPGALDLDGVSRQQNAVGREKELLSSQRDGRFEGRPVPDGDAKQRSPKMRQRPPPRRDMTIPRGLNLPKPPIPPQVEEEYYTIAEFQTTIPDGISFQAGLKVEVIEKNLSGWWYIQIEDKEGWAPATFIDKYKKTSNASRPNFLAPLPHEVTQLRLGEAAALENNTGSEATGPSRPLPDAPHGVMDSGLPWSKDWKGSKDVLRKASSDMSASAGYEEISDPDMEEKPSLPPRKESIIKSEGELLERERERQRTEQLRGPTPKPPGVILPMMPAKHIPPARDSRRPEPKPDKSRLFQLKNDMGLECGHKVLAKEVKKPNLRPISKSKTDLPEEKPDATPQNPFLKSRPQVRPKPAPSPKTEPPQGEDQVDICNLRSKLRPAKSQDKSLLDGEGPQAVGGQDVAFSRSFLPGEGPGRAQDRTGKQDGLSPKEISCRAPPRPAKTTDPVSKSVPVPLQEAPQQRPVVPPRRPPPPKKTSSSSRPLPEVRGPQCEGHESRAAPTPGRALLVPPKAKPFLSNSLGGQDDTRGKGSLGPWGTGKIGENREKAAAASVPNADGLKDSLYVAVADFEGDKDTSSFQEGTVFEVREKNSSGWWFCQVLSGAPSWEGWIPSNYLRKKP
Chain of UniProt Q96T23 (Q96T23 whole entry, looked up): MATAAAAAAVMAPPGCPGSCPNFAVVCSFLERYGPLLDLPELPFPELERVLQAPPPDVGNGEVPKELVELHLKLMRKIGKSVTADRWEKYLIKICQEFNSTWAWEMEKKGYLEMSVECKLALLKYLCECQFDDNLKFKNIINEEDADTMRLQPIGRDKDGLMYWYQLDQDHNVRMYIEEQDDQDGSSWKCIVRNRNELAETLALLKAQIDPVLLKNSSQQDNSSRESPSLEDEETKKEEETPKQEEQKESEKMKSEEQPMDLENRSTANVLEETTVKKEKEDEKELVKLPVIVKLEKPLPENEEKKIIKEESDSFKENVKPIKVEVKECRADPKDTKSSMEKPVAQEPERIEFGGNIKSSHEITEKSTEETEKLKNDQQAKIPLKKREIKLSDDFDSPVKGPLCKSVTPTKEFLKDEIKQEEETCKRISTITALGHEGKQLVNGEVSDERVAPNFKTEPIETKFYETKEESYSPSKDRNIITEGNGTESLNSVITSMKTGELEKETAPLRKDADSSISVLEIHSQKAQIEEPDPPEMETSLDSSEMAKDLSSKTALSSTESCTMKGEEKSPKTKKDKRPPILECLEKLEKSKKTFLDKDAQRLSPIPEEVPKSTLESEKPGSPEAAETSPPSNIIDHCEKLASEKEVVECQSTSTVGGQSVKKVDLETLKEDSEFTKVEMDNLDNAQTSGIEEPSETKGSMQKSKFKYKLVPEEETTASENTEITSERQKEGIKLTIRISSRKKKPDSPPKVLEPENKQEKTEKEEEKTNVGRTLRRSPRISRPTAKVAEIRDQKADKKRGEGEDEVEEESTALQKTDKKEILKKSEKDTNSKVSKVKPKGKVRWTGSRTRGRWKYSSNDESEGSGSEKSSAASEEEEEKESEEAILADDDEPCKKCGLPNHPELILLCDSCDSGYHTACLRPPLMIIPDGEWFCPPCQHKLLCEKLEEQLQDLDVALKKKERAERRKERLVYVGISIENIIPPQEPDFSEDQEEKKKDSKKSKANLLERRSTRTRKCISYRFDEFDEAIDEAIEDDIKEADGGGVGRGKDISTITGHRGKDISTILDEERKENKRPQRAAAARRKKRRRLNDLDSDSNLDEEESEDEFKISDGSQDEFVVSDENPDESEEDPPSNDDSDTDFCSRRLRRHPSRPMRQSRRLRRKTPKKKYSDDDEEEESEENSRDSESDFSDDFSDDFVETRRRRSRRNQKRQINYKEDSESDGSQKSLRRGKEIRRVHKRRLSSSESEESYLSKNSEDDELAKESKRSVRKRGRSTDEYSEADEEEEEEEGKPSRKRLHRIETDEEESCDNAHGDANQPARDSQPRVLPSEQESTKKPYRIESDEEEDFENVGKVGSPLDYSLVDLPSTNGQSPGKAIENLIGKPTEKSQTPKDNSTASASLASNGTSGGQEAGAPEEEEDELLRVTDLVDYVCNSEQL
Chain of UniProt Q8NBJ9 (Q8NBJ9 whole entry, looked up): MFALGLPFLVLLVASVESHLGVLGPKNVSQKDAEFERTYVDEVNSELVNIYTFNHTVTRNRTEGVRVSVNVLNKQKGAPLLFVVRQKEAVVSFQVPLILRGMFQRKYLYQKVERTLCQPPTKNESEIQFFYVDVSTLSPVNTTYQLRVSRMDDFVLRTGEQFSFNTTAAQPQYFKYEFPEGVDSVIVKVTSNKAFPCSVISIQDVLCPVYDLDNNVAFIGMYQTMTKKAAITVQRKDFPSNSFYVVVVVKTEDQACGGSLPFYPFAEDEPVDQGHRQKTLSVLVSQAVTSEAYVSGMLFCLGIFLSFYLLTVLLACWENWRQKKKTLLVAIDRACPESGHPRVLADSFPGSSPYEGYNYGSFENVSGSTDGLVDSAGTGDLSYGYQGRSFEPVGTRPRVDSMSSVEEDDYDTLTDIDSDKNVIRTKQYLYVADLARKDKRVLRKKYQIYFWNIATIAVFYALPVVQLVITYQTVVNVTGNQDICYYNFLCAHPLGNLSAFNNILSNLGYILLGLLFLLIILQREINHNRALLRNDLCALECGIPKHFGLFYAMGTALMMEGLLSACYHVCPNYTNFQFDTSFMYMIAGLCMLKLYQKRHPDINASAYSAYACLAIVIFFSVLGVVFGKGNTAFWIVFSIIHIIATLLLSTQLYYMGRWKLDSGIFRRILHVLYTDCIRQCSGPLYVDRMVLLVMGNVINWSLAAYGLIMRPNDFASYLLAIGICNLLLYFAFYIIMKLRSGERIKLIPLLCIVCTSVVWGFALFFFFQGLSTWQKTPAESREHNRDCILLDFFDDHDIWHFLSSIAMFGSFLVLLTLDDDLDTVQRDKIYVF
Chain of UniProt Q86TU7 (Q86TU7 whole entry, looked up): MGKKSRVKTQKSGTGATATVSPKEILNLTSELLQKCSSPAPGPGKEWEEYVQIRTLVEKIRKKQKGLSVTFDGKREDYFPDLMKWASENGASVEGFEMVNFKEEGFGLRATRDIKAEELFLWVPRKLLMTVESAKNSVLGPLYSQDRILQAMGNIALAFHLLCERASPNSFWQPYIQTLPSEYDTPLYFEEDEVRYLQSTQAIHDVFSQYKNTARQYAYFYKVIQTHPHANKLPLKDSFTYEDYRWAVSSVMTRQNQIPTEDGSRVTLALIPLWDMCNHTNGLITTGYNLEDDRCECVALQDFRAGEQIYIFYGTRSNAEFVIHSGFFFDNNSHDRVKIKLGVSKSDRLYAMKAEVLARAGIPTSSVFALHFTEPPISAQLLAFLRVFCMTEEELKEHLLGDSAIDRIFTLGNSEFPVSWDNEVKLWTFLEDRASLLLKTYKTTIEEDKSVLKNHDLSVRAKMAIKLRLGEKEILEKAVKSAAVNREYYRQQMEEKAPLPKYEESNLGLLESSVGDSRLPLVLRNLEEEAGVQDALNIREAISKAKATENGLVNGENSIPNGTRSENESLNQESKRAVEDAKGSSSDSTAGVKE
Chain of UniProt P60602 (P60602 whole entry, looked up): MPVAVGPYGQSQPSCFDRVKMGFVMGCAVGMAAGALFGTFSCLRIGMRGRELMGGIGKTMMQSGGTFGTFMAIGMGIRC

log2 fold change, inactive:
SELENOH (UniProt Q8IZQ5) -0.143, RGS10 (UniProt O43665) -0.006, ROMO1 (UniProt P60602) 0.045, SERINC3 (UniProt Q13530) 0.01, SIRT2 (UniProt Q8IXJ6) -0.047, RANBP2 (UniProt P49792) -0.009, RPS15 (UniProt P62841) 0.186, RSF1 (UniProt Q96T23) 0.052, RRAGB (UniProt Q5VZM2) -0.04, RAF1 isoform 2 (UniProt P04049) -0.007, RABGAP1L isoform 3 (UniProt Q5R372) -0.021, RPS3A (UniProt P61247) 0.082, SCAF8 isoform 2 (UniProt Q9UPN6) -0.042, SETD3 (UniProt Q86TU7) 0.001, SEC23A (UniProt Q15436) 0.106, SLBP (UniProt Q14493) -0.101, RBM25 (UniProt P49756) -0.078, SIDT2 isoform 2 (UniProt Q8NBJ9) -0.003, RRP9 (UniProt O43818) 0.012, RSPRY1 (UniProt Q96DX4) -0.023, RPS27A (UniProt P62979) 0.222, SH3PXD2B (UniProt A1X283) -0.131, RTN4IP1 (UniProt Q8WWV3) -0.003
